Measured values reported in PubChem BioAssay AID504710 (Sanford-Burnham Center for Chemical Genomics, 2011).
Unmarked numbers belong to inactive results. Calls of active or inactive are those of the source.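 Rule for the calls: active = inhibition reaching about 16% in any single replicate (limit read from the data); inactive = the rest.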

Molecular target: Hexokinase HKDC1 (Homo sapiens) (UniProt Q2TB90)
Assay: compounds lowering human HKDC1 activity – biochemical, single concentration, confirmation (AID 504710)
Settings: recombinant HKDC1, G6PDH/diaphorase/resazurin fluorescence; at 20 µM; stronger effect = higher value

Hexokinase HKDC1 (Homo sapiens), sequence (Q2TB90 whole entry, looked up): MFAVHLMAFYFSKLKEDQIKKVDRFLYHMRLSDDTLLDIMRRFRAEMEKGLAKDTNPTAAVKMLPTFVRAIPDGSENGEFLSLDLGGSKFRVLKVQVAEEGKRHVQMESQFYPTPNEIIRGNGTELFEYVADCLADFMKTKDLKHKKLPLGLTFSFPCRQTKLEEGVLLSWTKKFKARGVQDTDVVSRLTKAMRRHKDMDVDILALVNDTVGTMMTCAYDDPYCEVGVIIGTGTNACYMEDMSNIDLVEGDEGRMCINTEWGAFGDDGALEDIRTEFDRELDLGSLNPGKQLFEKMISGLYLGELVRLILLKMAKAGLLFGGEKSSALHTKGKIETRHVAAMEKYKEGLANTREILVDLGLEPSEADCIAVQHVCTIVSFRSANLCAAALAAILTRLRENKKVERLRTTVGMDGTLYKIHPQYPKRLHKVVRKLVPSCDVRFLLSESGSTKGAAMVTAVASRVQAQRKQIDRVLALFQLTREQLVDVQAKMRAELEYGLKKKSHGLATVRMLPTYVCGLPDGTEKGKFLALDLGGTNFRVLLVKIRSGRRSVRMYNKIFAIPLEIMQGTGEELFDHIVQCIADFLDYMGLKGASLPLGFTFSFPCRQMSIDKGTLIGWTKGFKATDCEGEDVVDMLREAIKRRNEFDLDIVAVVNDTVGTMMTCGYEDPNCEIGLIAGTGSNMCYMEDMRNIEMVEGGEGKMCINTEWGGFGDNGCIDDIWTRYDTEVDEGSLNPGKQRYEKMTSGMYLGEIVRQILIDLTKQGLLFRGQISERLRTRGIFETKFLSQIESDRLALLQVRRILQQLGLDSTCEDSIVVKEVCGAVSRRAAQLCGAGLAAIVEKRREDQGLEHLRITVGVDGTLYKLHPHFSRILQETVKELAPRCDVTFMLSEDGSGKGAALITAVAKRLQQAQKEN

SMILES	inhibition
O=C(CN(C(=O)CCC(=O)Nc1ccccn1)c1ccc2c(c1)OCO2)NCc1ccc(F)cc1	31.3% (active)
COC(=O)c1ccc(NCc2cc(O)ccc2O)cc1	65.1% (active)
CC(C)c1nc2oc3c(=O)[nH]cnc3c2c2c1COC(C)(C)C2	48.4% (active)
CC(NC1=CC(=O)c2cccnc2C1=O)C(O)c1ccccc1 (configuration not stated)	43.3% (active)
Cc1cc(C)n2cc(CSc3nnc(-c4ccccc4)c(-c4ccccc4)n3)nc2n1	38.5% (active)
O=C1C=C(N2CCCCC2)c2ccccc2C1=O	86.1% (active)
Nc1nc(-c2cccc(Br)c2)cs1	-40.6%
CC1=NOC(=O)/C1=C\c1ccc(-c2ccc(Cl)cc2Cl)o1	47.4% (active)
O=C(NCCc1ccccc1)C(c1cccs1)N(C(=O)CCl)c1ccc(Cl)cc1 (configuration not stated)	23% (active)
O=C(/C=C/c1ccc(Br)cc1)NC(=S)Nc1ccc(S(=O)(=O)Nc2nccs2)cc1	39.5% (active)
CCCC(=O)NC1=C(Cl)C(=O)c2ccccc2C1=O	81.4% (active)
CCOC(=O)C1=C(Cc2ccc(Cl)cc2)C(=O)c2ccccc2C1=O	39.3% (active)
COc1ncnc2c1oc1nc(C(C)C)c3c(c12)CC(C)(C)OC3	43.5% (active)
O=C(Nc1ccc(N2CCCC2)cc1)c1cccc(-c2cc3ccccc3oc2=O)c1	-24.8%
COc1ccc(N2C3=C(CC4=C2CCCC4=O)C(=O)CCC3)cc1	47.1% (active)
CCN(CC)CCNc1cc(C)nc2c1C(=O)C(=O)C=C2N1CCCCC1	57.9% (active)
Cc1cc(C2=NNC(=Nc3ccc(S(=O)(=O)N4CCOCC4)cc3)SC2)c(C)n1C	-46.6%
Cc1ccccc1N=C1NN=C(c2ccccc2F)CS1	-40.3%
CC(=O)NC1C(=O)N(CCN2CCOCC2)c2ccc(Br)cc21 (configuration not stated)	61% (active)

SMILES	inhibition
Oc1ccc(O)c(Cc2nc3ccccc3[nH]2)c1	56% (active)
COC1=C(Br)C(=O)c2ncccc2C1=O	64.7% (active)
CC(=O)NC1C(=O)N(CCN2CCOCC2)c2ccc(Cl)cc21 (configuration not stated)	60.6% (active)
Cc1nc(COC(=O)c2cc(O)c3ccccc3c2O)cs1	39.5% (active)
O=S(=O)(NC1c2cccc3cccc(c23)C1N1CCN(CCO)CC1)c1ccccc1 (configuration not stated)	-118%
COC1=CC(=O)c2c(ccc3ncnc(N)c23)C1=O	87.6% (active)
CCCOc1ccc(/C=N/NC(=S)Nc2ccccc2[N+](=O)[O-])c(O)c1	-47.6%
O=C(O)c1cc(O)c2c(c1)[C@H]([C@H]1c3cc(C(=O)O)cc(O)c3C(=O)c3c(O[C@@H]4O[C@H](CO)[C@@H](O)[C@H](O)[C@H]4O)cccc31)c1cccc(OC3O[C@H](CO)[C@@H](O)[C@H](O)[C@H]3O)c1C2=O (some centres not stated)	52.1% (active)
N#C/C(=C(/O)CCl)c1nc2c(s1)CCc1ccccc1-2	46.1% (active)
Cc1nc2c(c(=O)c3ccccc3n2C)c(=O)n1-c1ccc(F)cc1	52.9% (active)
S=C1Cc2ccccc2N1	-192%
NC1=C(Cl)C(=O)c2ccc(S(N)(=O)=O)cc2C1=O	-42.9%
O=C(O)c1cc(O)c2c(c1)[C@@H]([C@H]1c3cc(C(=O)O)cc(O)c3C(=O)c3c(O[C@@H]4O[C@H](CO)[C@@H](O)[C@H](O)[C@H]4O)cccc31)c1cccc(O[C@@H]3O[C@H](CO)[C@@H](O)[C@H](O)[C@H]3O)c1C2=O	34.1% (active)
O=C1C(C2=C(O)c3ccccc3C2=O)=Nc2ccccc21	-162%
CCN=C1NN=C(c2ccc(C)cc2)CS1	-52%
CCOC(=O)Cn1c2ccc(F)cc2c2nc(C)sc21	-36.6%
COc1ccc(OC)c2[nH]c(=O)c(CCNC(=O)c3cc4ccccc4o3)cc12	59.6% (active)
O=C(NC1=C(NC2CCS(=O)(=O)C2)C(=O)c2ccccc2C1=O)c1ccccc1 (configuration not stated)	68.9% (active)
